About 79,000 compounds went through this panel and 15% of them were active in at least one assay; those are over-represented in the sample as a whole. Values without a mark were called inactive. Calls of active or inactive are those of the source. Rule as the data show it: active = growth inhibition above about 70%; inactive = the rest.
Columns and labels:
[1] = NCI Yeast Anticancer Drug Screen. Data for the rad50 strain (AID 155);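 also: 0% = growth of vehicle-only cultures of the same strain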; details: S. cerevisiae rad50 strain growth inhibition, active compounds read high
Method in brief: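 Yeast carrying a defined DNA repair defect were exposed to test compounds, and growth was compared with vehicle-treated controls to give percent inhibition.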

[2] = NCI Yeast Anticancer Drug Screen. Data for the mec2-1 strain (AID 157); details: S. cerevisiae mec2-1 strain, active compounds read high
Method in brief: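 Readout is yeast growth inhibition, normalised to vehicle-treated controls, in the mec2-1 strain exposed to compound.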

[3] = NCI Yeast Anticancer Drug Screen. Data for the sgs1 mgt1 strain (AID 161);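 also: 0% = growth of cultures given vehicle only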; details: S. cerevisiae sgs1 mgt1 strain, active compounds read high
Method in brief: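 Yeast cells carrying a defined DNA-repair defect were exposed to test compounds. Growth inhibition was measured relative to vehicle-treated controls.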

[4] = NCI Yeast Anticancer Drug Screen. Data for the cln2 rad14 strain (AID 165);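 also: 0% = growth equal to vehicle treated cultures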; details: S. cerevisiae cln2 rad14 strain, active compounds read high
Method in brief: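 Relative to vehicle controls, growth inhibition of compound-treated cln2 rad14 yeast was recorded.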

[5] = NCI Yeast Anticancer Drug Screen. Data for the bub3 strain (AID 167); details: S. cerevisiae bub3 mutant strain, active compounds read high
Method in brief: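 Compounds were applied to a genetically altered yeast strain carrying a cell-cycle control defect. Growth inhibition was scored against vehicle-treated controls.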

[6] = NCI Yeast Anticancer Drug Screen. Data for the mlh1 rad18 strain (AID 175); details: S. cerevisiae mlh1 rad18 strain growth inhibition, active compounds read high
Method in brief: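 Test agents were incubated with a yeast strain of defined genotype (DNA damage repair defect). Inhibition of growth was derived by comparison with vehicle-exposed cultures.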

[7] = at 5.0 µM (retest, dose inferred, filed as 0.5)
[8] = at 50.0 µM (retest, dose inferred, filed as 5.0)

Row | Compound | growth inhibition [1, 7] [%] | growth inhibition [1, 8] | growth inhibition ([1]; at 50.0 µM) | growth inhibition [2, 7] [%] | growth inhibition [2, 8] | growth inhibition ([2]; at 50.0 µM) | growth inhibition [3, 7] | growth inhibition [3, 8] | growth inhibition ([3]; at 50.0 µM) | growth inhibition [4, 7] | growth inhibition [4, 8] | growth inhibition ([4]; at 50.0 µM) [%] | growth inhibition [5, 7] | growth inhibition [5, 8] | growth inhibition ([5]; at 50.0 µM) | growth inhibition [6, 7] [%] | growth inhibition [6, 8] | growth inhibition ([6]; at 50.0 µM)
1 | Nc1ccc2c(S(=O)(=O)O)cc(S(=O)(=O)O)cc2c1 | 3 | 0% | -21.6% | 2 | -1% | -6.25% | 0% | -2% | -10.4% | 3% | 2% | 61.4 | 2% | -2% | 6.3% | 1 | -1% | -31.4%
2 | Nc1ncnc2c1cnn2C1CCCCC1 | 3 | 79% (active) | 30.2% | -2 | 46% | 58.8% | 0% | 45% | 14.9% | -1% | 68% | 36.3 | -2% | 58% | 32.7% | 1 | 75% (active) | 71.2% (active)
3 | CCCCCc1cc(Cl)cc(Cl)c1O | -5 | 45% | 60.1% | -23 | 0% | 10.1% | -5% | 26% | 67.5% | 0% | -6% | -13.2 | -22% | -22% | 9.05% | -3 | 18% | 62.1%
4 | CC(C)OC(=O)c1ccc(CCC2=CC(=O)C=CC2=O)cc1 | 34 | 89% (active) | 81.1% (active) | 53 | 99% (active) | 77.2% (active) | 86% (active) | 94% (active) | 87.3% (active) | 76% (active) | 91% (active) | 61.7 | 92% (active) | 95% (active) | 87.4% (active) | 66 | 98% (active) | 79.2% (active)

— PubChem BioAssay (NCI)
